About 79,000 compounds went through this panel and 15% of them were active in at least one assay; those are over-represented in the sample as a whole. The source made the active and inactive calls. Cut-off read from the data, not from the text of the source: active = growth inhibition above about 70%; inactive = the rest.
Legend:
[1] = NCI Yeast Anticancer Drug Screen. Data for the rad50 strain (AID 155);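 note: 0% = growth of vehicle-only cultures of the same strain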; details: S. cerevisiae rad50 strain growth inhibition; at 50.0 µM; hits give high values
Method in brief: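 Inhibition values express reduced yeast growth in compound-treated cultures relative to vehicle-treated controls.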

[2] = NCI Yeast Anticancer Drug Screen. Data for the mec2-1 strain (AID 157); details: S. cerevisiae mec2-1 strain, at 50.0 µM, hits give high values
Method in brief: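 Compounds were applied to mec2-1 yeast cells. Their growth was then compared with that of vehicle-treated cultures to give growth inhibition.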

[3] = NCI Yeast Anticancer Drug Screen. Data for the sgs1 mgt1 strain (AID 161);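 note: 0% = growth of cultures given vehicle only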; details: S. cerevisiae sgs1 mgt1 strain, at 50.0 µM, hits give high values
Method in brief: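 Compounds are added to genetically altered yeast, and growth is compared with cultures given vehicle alone to give percent inhibition.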

[4] = NCI Yeast Anticancer Drug Screen. Data for the cln2 rad14 strain (AID 165);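 note: 0% = growth equal to vehicle treated cultures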; details: S. cerevisiae cln2 rad14 strain, at 50.0 µM, hits give high values
Method in brief: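 Strain: cln2 rad14 yeast, altered in cell cycle control and DNA damage repair. Read-out: growth inhibition vs vehicle.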

[5] = NCI Yeast Anticancer Drug Screen. Data for the bub3 strain (AID 167); details: S. cerevisiae bub3 mutant strain, at 50.0 µM, hits give high values
Method in brief: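 Steps: expose the mutant yeast strain to compound; grow alongside vehicle-treated cultures; measure growth; express inhibition against the vehicle cultures.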

[6] = NCI Yeast Anticancer Drug Screen. Data for the mlh1 rad18 strain (AID 175); details: S. cerevisiae mlh1 rad18 strain growth inhibition; at 50.0 µM; hits give high values
Method in brief: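 A repair-deficient yeast strain is exposed to test compound, and growth is scored relative to vehicle-treated controls.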

Measured: growth inhibition

O=C(O)c1nn(-c2ccc(Cl)cc2)c2c1C(=O)c1ccccc1C2=O
inactive: [1] 20.9% | [2] 14.7% | [3] -1.75% | [4] 14.1% | [5] 12% | [6] 4.65%

Cc1nc(-n2nc(-c3ccccc3)cc2-c2ccccc2)sc1C(/C=C/c1ccc([N+](=O)[O-])cc1)=N/NC(N)=S
inactive: [1] 18.6% | [2] 7.15% | [3] 12.7% | [4] -18.3% | [5] 44.4% | [6] 33.7%

O=[N+]([O-])c1ccc(Nc2ccccc2)c([N+](=O)[O-])c1
inactive: [1] 2.4% | [2] -12.8% | [3] -1.4% | [4] -32.2% | [5] -7.05% | [6] 8.5%

Cc1ccc2nc(-c3ccc(N)cc3)sc2c1S(=O)(=O)O
inactive: [1] 3.3% | [2] 2.15% | [3] 6.8% | [4] 2.45% | [5] 2.3% | [6] 5.65%

O=S(=O)(O)Cc1ccccc1
inactive: [1] -29.9% | [2] -21.9% | [3] -19.1% | [4] -24.4% | [5] 2.45% | [6] 2.35%

CC(C)(C)CC(C)(O)COC(=S)S (stereo unspecified)
inactive: [1] -10.5% | [2] -18% | [3] 1.65% | [4] -11.2% | [5] -7.45% | [6] 0.55%

CCOc1ccccc1NC(=S)NC(=O)CCc1ccccc1
inactive: [1] -12.9% | [2] 14.2% | [3] 41.9% | [4] -35% | [5] 31.6% | [6] 21.8%

CC(C)c1ccc(C(O)C2CC2)cc1 (stereo unspecified)
inactive: [1] -14.3% | [2] -40.8% | [3] -15.2% | [4] 3.05% | [5] -19.6% | [6] -11.6%

O=NN(CCCl)C(=O)NCCc1cccc[n+]1[O-]
inactive: [1] 2.6% | [2] 14.3% | [3] -14.1% | [4] -5.75% | [5] -2.45% | [6] -57.6%

N#Cc1ccc(C=NC23CC4CC(CC(C4)C2)C3)cc1
inactive: [1] -12% | [2] -10% | [3] -6.7% | [4] 2.4% | [5] -2% | [6] -4.1%

CCC(C)[N+](=O)[O-] (stereo unspecified)
inactive: [1] 3.6% | [2] -5.1% | [3] -5.55% | [4] -2.15% | [5] 0.75% | [6] 3.1%

CN1c2ccccc2C2=C(c3ccccc3)CC[C@@H](C(=O)N3C4CC5CC[C@@]4(CS3(=O)=O)C5(C)C)[C@@H]21 (stereo partly specified)
inactive: [1] -14.6% | [2] -6.2% | [3] 20.6% | [4] 10% | [5] -8.85% | [6] 31.8%

CCOC(=O)Nc1nn(-c2ccc3ccccc3n2)c(=O)[nH]1
inactive: [1] 15.7% | [2] 1.65% | [3] 10.7% | [4] 11.9% | [5] 7.75% | [6] 13.7%

CCOC(=O)C1=C(O)c2ccc(OC)cc2C(=O)C1=O
inactive: [1] -5.5% | [2] -10.5% | [3] 12.7% | [4] 2.05% | [5] -9% | [6] 0.3%

CCc1c(NCCO)c(C(=O)NCCO)c2nc3ccccc3n2c1NCCO
inactive: [1] 2.2% | [2] 9.65% | [3] -3.1% | [4] -14.1% | [5] -7.3% | [6] 11.8%

CC12CC3(Nc4ccccc4C3(C)O)OC1(C)c1ccccc1N2 (stereo unspecified)
inactive: [1] 1.1% | [2] 9.35% | [3] 10.3% | [4] 1.25% | [5] -6.1% | [6] 17.5%

CCc1ccc(NC(=O)Nc2cccc(Cl)c2)cc1
inactive: [1] -5.8% | [2] 14.4% | [3] -5.35% | [4] -19.6% | [5] -0.55% | [6] 4.9%

CCC(C(=O)O)C(C)(C)O (stereo unspecified)
inactive: [1] -10.8% | [2] -11.1% | [3] -7.95% | [4] 7.05% | [5] -0.85% | [6] -15.3%

Cc1ccc2nc(CC(=O)c3ccc(F)cc3)c(=O)[nH]c2c1
inactive: [1] 1.85% | [2] 18.8% | [3] 16.1% | [4] 27.8% | [5] 18.1% | [6] 34.9%

O=c1c2c([nH]c(=S)n1-c1ccccc1)NCCC2
inactive: [1] -13.8% | [2] -1.25% | [3] -11.6% | [4] 3.3% | [5] 9.55% | [6] 0.4%

CN(C=O)c1ccc(C(=O)O)cc1
inactive: [1] 4.35% | [2] 11.9% | [3] -6.25% | [4] 2% | [5] 17.6% | [6] 10.6%

O=S(Nc1ccc(Br)cc1)c1ccccc1 (stereo unspecified)
inactive: [1] -3.5% | [2] -0.35% | [3] 5.65% | [4] -8.2% | [5] 3.4% | [6] 1.55%

Cc1cccc(N=Cc2ccc(Cl)cc2Cl)c1C
inactive: [1] 34.6% | [2] 20.1% | [3] 26.7% | [4] 28.6% | [5] 19% | [6] 31.6%

CC(=O)OC1COC(Cl)C(OC(C)=O)C1OC(C)=O (stereo unspecified)
inactive: [1] -4.95% | [2] -2.9% | [3] 0.1% | [4] 3.95% | [5] -8.95% | [6] 1.75%

CC1C(c2ccccc2)OC(c2ccccc2)N1C (stereo unspecified)
inactive: [1] 3.25% | [2] -6.55% | [3] 21.4% | [4] 55.4% | [5] 9.7% | [6] -15.2%

CCCCOc1ccc(C(=O)C(C(c2ccccc2)N2CCOCC2)N2CCOCC2)cc1 (stereo unspecified)
inactive: [1] -7.8% | [2] -4.85% | [3] -9.4% | [4] -6.8% | [5] -12.2% | [6] 9.2%

Nc1nc(Sc2ccc([N+](=O)[O-])c3nonc23)c2[nH]cnc2n1
inactive: [1] 17.1% | [2] 7.25% | [3] -20.4% | [4] 17.2% | [5] 29.1% | [6] 34.6%

CC1COS(=O)(=O)CS(=O)(=O)O1 (stereo unspecified)
inactive: [1] -61.2% | [2] -17.4% | [3] -15.8% | [4] -57.8% | [5] 6.7% | [6] -16.1%

CCC(=O)Oc1ccc(C(OC(=O)CC)OC(=O)CC)cc1OC
inactive: [1] -9.1% | [2] -9.1% | [3] 11.8% | [4] -20.2% | [5] 9.45% | [6] 8.05%

O=C(/C=N/O)Nc1cccc(Cl)c1I
inactive: [1] 18.4% | [2] -5.2% | [3] 30.1% | [4] 2.95% | [5] 12.6% | [6] 10.4%

CCCS(=O)(=O)N1CCCC1
inactive: [1] -1.25% | [2] -15.8% | [3] -2.1% | [4] -34.5% | [5] -24.4% | [6] -19.4%

COc1cc2c(c(OC)c1OC)-c1ccc(OC)c(=O)cc1C(NC(=S)Nc1ccccc1)CC2 (stereo unspecified)
active: [1] 96.5% | [2] 96.8% | [3] 96.8% | [4] 93.5% | [5] 95.6% | [6] 96.5%

O=C1CCC(c2ccccc2)(c2ccccc2)CC1
inactive: [1] 31.8% | [2] -24.6% | [3] -16.1% | [4] -15.5% | [5] 0.15% | [6] 17.5%

COC(=O)[C@H](Cc1ccc(OC(C)(C)C)cc1)N[C@H](C)C(=O)N[C@@H](Cc1ccccc1)C(=O)OCc1ccccc1
inactive: [1] 35.5% | [2] 35.1% | [3] 50.1% | [4] 67% | [5] 62.4% | [6] 57%

Cc1ccccc1C(OCCN(C)C)c1ccccc1 (stereo unspecified)
inactive: [1] -46.2% | [2] -44.8% | [3] -44% | [4] -6.65% | [5] -39% | [6] -28.1%

O=C1OC2c3ccccc3C3CC(=O)C2C13 (stereo unspecified)
inactive: [1] 10.2% | [2] -5.7% | [3] 9.35% | [4] 6.25% | [5] 1.25% | [6] 7.65%

CC1(C)CC[C@]2(C(=O)O)CC[C@]3(C)C(=CC[C@@H]4[C@@]5(C)CC[C@H](OC6OC(C(=O)O)C(O)C(O)C6O)C(C)(C)[C@@H]5CC[C@]43C)[C@@H]2C1 (stereo partly specified)
active: [1] 90.8% | [2] 91% | [3] 91.7% | [4] 92.5% | [5] 91.3% | [6] 88.7%

CCCCCCC1C=CC(CCCCCCCC(=O)O)C(/C=C/CCCCCCCC(=O)O)C1CCCCCC (stereo unspecified)
inactive: [1] -10.7% | [2] -10.8% | [3] -10.3% | [4] 21% | [5] -25% | [6] 6.85%

CC1(C)N=C(N)N=C(N)N1CCCCc1ccccc1
inactive: [1] -23.7% | [2] -41.9% | [3] -27.4% | [4] -25.4% | [5] -71.8% | [6] -16.6%

CN(C)Cc1cn(C[Si](C)(C)C)c2ccccc12
inactive: [1] 18.6% | [2] -3.25% | [3] 7.7% | [4] 0.35% | [5] 3.75% | [6] 13.2%

O=CN(C1CCCCC1)C1CCCCC1
inactive: [1] 14.6% | [2] 15.6% | [3] 11% | [4] 8.8% | [5] 1.5% | [6] 0%

From PubChem BioAssay (NCI)
